# About 79,000 compounds went through this panel and 15% of them were active in at least one assay; those are over-represented in the sample as a whole. Unmarked numbers belong to inactive results. Calls of active or inactive are those of the source. Rule as the data show it: active = growth inhibition above about 70%; inactive = the rest.
# Legend:
# [1] = NCI Yeast Anticancer Drug Screen. Data for the rad50 strain (AID 155);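 also: 0% = growth of vehicle-only cultures of the same strain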; details: S. cerevisiae rad50 strain growth inhibition, hits give high values
# In short: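 Growth of the mutant yeast was measured after compound exposure and referenced to vehicle-treated cultures.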
# [2] = NCI Yeast Anticancer Drug Screen. Data for the mec2-1 strain (AID 157); details: S. cerevisiae mec2-1 strain, hits give high values
# In short: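 Each compound was tested on mec2-1 yeast, a strain altered in DNA damage repair or cell cycle control. Growth inhibition is reported relative to vehicle.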
# [3] = NCI Yeast Anticancer Drug Screen. Data for the sgs1 mgt1 strain (AID 161);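 also: 0% = growth of cultures given vehicle only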; details: S. cerevisiae sgs1 mgt1 strain, hits give high values
# In short: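 Inhibition of yeast growth, normalised to vehicle-treated controls, is reported for a strain bearing genetic alterations in DNA damage repair.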
# [4] = NCI Yeast Anticancer Drug Screen. Data for the cln2 rad14 strain (AID 165);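 also: 0% = growth equal to vehicle treated cultures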; details: S. cerevisiae cln2 rad14 strain, hits give high values
# In short: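 Test compounds were added to cln2 rad14 yeast cultures; inhibition of growth was then determined by comparison with vehicle treatment.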
# [5] = NCI Yeast Anticancer Drug Screen. Data for the bub3 strain (AID 167); details: S. cerevisiae bub3 mutant strain, hits give high values
# In short: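 Whole-cell yeast assay. The mutant strain was incubated with compounds, and growth inhibition was determined by comparison with vehicle-treated cells.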
# [6] = NCI Yeast Anticancer Drug Screen. Data for the mlh1 rad18 strain (AID 175); details: S. cerevisiae mlh1 rad18 strain growth inhibition, hits give high values
# In short: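 Inhibition values reflect reduced growth of mutant yeast versus vehicle-treated controls following compound exposure; the mutations affect DNA damage repair.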
# [7] = at 5.0 µM (retest, dose inferred, filed as 0.5)
# [8] = at 50.0 µM (retest, dose inferred, filed as 5.0)
Compound,"growth inhibition [1, 7] [%]","growth inhibition [1, 8]",growth inhibition ([1]; at 50.0 µM),"growth inhibition [2, 7] [%]","growth inhibition [2, 8]",growth inhibition ([2]; at 50.0 µM),"growth inhibition [3, 7] [%]","growth inhibition [3, 8]",growth inhibition ([3]; at 50.0 µM),"growth inhibition [4, 7] [%]","growth inhibition [4, 8]",growth inhibition ([4]; at 50.0 µM),"growth inhibition [5, 7] [%]","growth inhibition [5, 8]",growth inhibition ([5]; at 50.0 µM),"growth inhibition [6, 7]","growth inhibition [6, 8]",growth inhibition ([6]; at 50.0 µM)
C=C(C)CCC(=C)C,22,91% (active),48.7%,3,47%,14.1%,11,63%,42.4%,-4,26%,29.8%,-2,2%,-35.2%,16%,64%,42%
C1=C(c2ccccc2)C(c2ccccc2)C(c2ccccc2)C/C1=N/OCCN1CCCC1 (stereo not given),30,99% (active),99% (active),55,99% (active),99.6% (active),17,100% (active),99.6% (active),-9,98% (active),55.1%,39,99% (active),99.2% (active),78% (active),99% (active),97.7% (active)
Nc1ncnc(N2CCOCC2)c1N,-1,-5%,11.7%,0,0%,29.6%,3,0%,0.95%,-7,2%,83.8% (active),-3,-2%,-10.7%,-4%,-6%,83.5% (active)
CC(CC=NCCN=CCC(C)CC(C)(C)C)CC(C)(C)C (stereo not given),16,-2%,97.9% (active),-3,3%,68.3%,5,45%,91.3% (active),0,10%,30.1%,-6,3%,96.3% (active),1%,20%,98.4% (active)
CC(C)C1=CC[C@H]2C(=C1)CC[C@@H]1[C@]2(C)CCC[C@@]1(C)C(=O)O,-2,90% (active),79.3% (active),15,91% (active),84.5% (active),9,91% (active),74.8% (active),-9,92% (active),87% (active),-6,89% (active),78.2% (active),7%,90% (active),77.1% (active)
